Measured values published in the supplement of paper PMC6089552.
Screen size: about 3,200 compounds; about 300 (9.4%) showed activity. This is one part of a sample in which actives are shown more often than they occur.

Test system: A673/TR/shEF
Assay: cell viability (LOESS-normalised, relative to median of negative controls) (log2 ratio); higher = more viable cells (less compound effect), active = hit call of the paper (over 3 MAD below the median)
Details: treatment time: 72 h
Method in brief: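 A673/TR/shEF Ewing sarcoma cells (1,500 per well, 384-well plates) were grown with or without doxycycline to induce EWS-FLI1 shRNA knockdown, starting 24 h before compounds. Library compounds at two or more concentrations, with DMSO controls, were added for three days. Cell viability was read by CellTiter-Glo luminescence on an Envision reader, then LOESS-corrected per plate, divided by the median of negative controls and log2-transformed. Hits were wells at least three median absolute deviations from the median of all screened wells.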

[1] = 0.25 µM, library screen: screen2, EWS-FLI1 expression: high (no doxycycline)
[2] = 0.25 µM, library screen: screen2, EWS-FLI1 expression: low (doxycycline-induced shRNA knockdown)
[3] = 2.5 µM, library screen: screen2, EWS-FLI1 expression: high (no doxycycline)
[4] = 2.5 µM, library screen: screen2, EWS-FLI1 expression: low (doxycycline-induced shRNA knockdown)
[5] = 0.25 µM, library screen: screen1, EWS-FLI1 expression: high (no doxycycline)
[6] = 0.25 µM, library screen: screen1, EWS-FLI1 expression: low (doxycycline-induced shRNA knockdown)
[7] = 2.5 µM, library screen: screen1, EWS-FLI1 expression: high (no doxycycline)
[8] = 2.5 µM, library screen: screen1, EWS-FLI1 expression: low (doxycycline-induced shRNA knockdown)
[9] = 0.103 µM, library screen: screen3, EWS-FLI1 expression: high (no doxycycline)
[10] = 0.103 µM, library screen: screen3, EWS-FLI1 expression: low (doxycycline-induced shRNA knockdown)
[11] = 0.308 µM, library screen: screen3, EWS-FLI1 expression: high (no doxycycline)
[12] = 0.308 µM, library screen: screen3, EWS-FLI1 expression: low (doxycycline-induced shRNA knockdown)
[13] = 0.926 µM, library screen: screen3, EWS-FLI1 expression: high (no doxycycline)
[14] = 0.926 µM, library screen: screen3, EWS-FLI1 expression: low (doxycycline-induced shRNA knockdown)
[15] = 2.8 µM, library screen: screen3, EWS-FLI1 expression: high (no doxycycline)
[16] = 2.8 µM, library screen: screen3, EWS-FLI1 expression: low (doxycycline-induced shRNA knockdown)
[17] = 8.3 µM, library screen: screen3, EWS-FLI1 expression: high (no doxycycline)
[18] = 8.3 µM, library screen: screen3, EWS-FLI1 expression: low (doxycycline-induced shRNA knockdown)
[19] = 25 µM, library screen: screen3, EWS-FLI1 expression: high (no doxycycline)
[20] = 25 µM, library screen: screen3, EWS-FLI1 expression: low (doxycycline-induced shRNA knockdown)

Measured: cell viability (log2)

Cc1ccccc1N1CCN(S(=O)(=O)C[C@]23CCC(CC2NC(=O)[C@@H](N)CCS(C)(=O)=O)C3(C)C)CC1 (stereo not given in full)
inactive: [1] 0.163 | [2] 0.172 | [3] 0.18 | [4] 0.0913

CC(C)=CCCC1(C)C=Cc2c(O)c3c(c(CC=C(C)C)c2O1)OC12C(=CCCC1C(C)(C)OC2(CC=C(C)C(=O)O)C(=O)O)C3=O (stereo not given)
inactive: [5] 0.0468 | [6] -0.0618 | [7] 0.121 | [8] 0.0265

CN(C)C(=O)/N=N/C(=O)N(C)C
inactive: [1] 0.0755 | [2] 0.0201 | [3] 0.21 | [4] 0.117

CCC1=C(C)CN(C(=O)NCCc2ccc(S(=O)(=O)NC(=O)NC3CCC(C)CC3)cc2)C1=O (stereo not given)
active: [19] -0.481 | [20] -0.408
inactive: [9] 0.065 | [10] 0.0619 | [11] -0.018 | [12] 0.0454 | [13] -0.0554 | [14] -0.00949 | [15] 0.0264 | [16] -0.0201 | [17] -0.0146 | [18] -0.0784

COc1ccc(Cl)cc1C(=O)NCCc1ccc(S(=O)(=O)NC(=O)NC2CCCCC2)cc1
inactive: [9] 0.115 | [10] 0.0621 | [5] 0.0607 | [6] 0.0399 | [1] 0.171 | [2] 0.0382 | [11] 0.175 | [12] 0.0954 | [13] 0.104 | [14] 0.103 | [7] 0.0749 | [8] 0.0806 | [3] 0.0699 | [4] 0.0189 | [15] 0.125 | [16] 0.0778 | [17] 0.113 | [18] 0.0685 | [19] 0.0907 | [20] 0.0579

Cc1cnc(C(=O)NCCc2ccc(S(=O)(=O)NC(=O)NC3CCCCC3)cc2)cn1
inactive: [9] 0.103 | [10] 0.0573 | [1] 0.139 | [2] -0.00978 | [11] 0.195 | [12] 0.0857 | [13] 0.143 | [14] 0.063 | [3] 0.155 | [4] 0.035 | [15] 0.0953 | [16] 0.0849 | [17] 0.13 | [18] 0.0833 | [19] 0.172 | [20] 0.135

CC1(C)[C@@H](O[C@@H]2O[C@H](C(=O)O)[C@@H](O)[C@H](O)[C@H]2O[C@@H]2O[C@H](C(=O)O)[C@@H](O)[C@H](O)[C@H]2O)CC[C@]2(C)[C@H]3C(=O)C=C4[C@@H]5C[C@@](C)(C(=O)O)CC[C@]5(C)CC[C@@]4(C)[C@]3(C)CC[C@@H]12
inactive: [5] 0.061 | [6] 0.0758 | [7] 0.126 | [8] 0.123

NC[C@@H]1O[C@H](O[C@@H]2[C@@H](CO)OC(O[C@H]3C(O[C@H]4O[C@H](CO)[C@@H](O)[C@H](O)[C@H]4N)[C@@H](N)C[C@@H](N)[C@@H]3O)[C@@H]2O)[C@H](N)[C@@H](O)[C@@H]1O (stereo not given in full)
inactive: [5] 0.0774 | [6] 0.116 | [1] 0.171 | [2] 0.0601 | [7] 0.0937 | [8] 0.0802 | [3] 0.19 | [4] 0.0499

COc1ccc(OC)c(CN2CCN(Cc3ccc(F)cc3)CC2)c1
inactive: [5] 0.102 | [6] 0.0528 | [7] 0.106 | [8] -0.00941

CN1CCN(CCOc2cc(OC3CCOCC3)c3c(Nc4c(Cl)ccc5c4OCO5)ncnc3c2)CC1
active: [17] -0.339 | [18] -0.15 | [19] -0.476 | [20] -0.808
inactive: [9] 0.0216 | [10] 0.122 | [11] -0.0387 | [12] 0.0239 | [13] -0.075 | [14] 0.0267 | [15] -0.153 | [16] -0.0864

C[C@@H]1O[C@H](OC[C@H]2O[C@@H](Oc3c(-c4ccc(O)c(O)c4)oc4cc(O)cc(O)c4c3=O)[C@H](O)[C@@H](O)[C@@H]2O)[C@H](O)[C@H](O)[C@H]1O
inactive: [5] -0.0111 | [6] 0.0513 | [7] 0.125 | [8] 0.094

C[C@H](CCC(=O)O)[C@H]1CC[C@H]2[C@@H]3C(O)CC4=CC(=O)CC[C@]4(C)[C@H]3CC[C@]12C (stereo not given in full)
inactive: [5] 0.0418 | [6] -0.00533 | [7] 0.162 | [8] -0.0526

C[n+]1c2cc(N)ccc2cc2ccc(N)cc21
active: [3] -0.404 | 25 µM, library screen: screen2, EWS-FLI1 expression: high (no doxycycline) -4.23 | 25 µM, library screen: screen2, EWS-FLI1 expression: low (doxycycline-induced shRNA knockdown) -2.18
inactive: 0.025 µM, library screen: screen2, EWS-FLI1 expression: high (no doxycycline) 0.0847 | 0.025 µM, library screen: screen2, EWS-FLI1 expression: low (doxycycline-induced shRNA knockdown) 0.099 | [5] 0.0872 | [6] 0.141 | [1] 0.0533 | [2] 0.0413 | [7] 0.0728 | [8] 0.101 | [4] -0.0252

CCCCN1CCC(COC(=O)c2cc(Cl)c(N)c3c2OCCO3)CC1
inactive: [2] -0.0248 | [3] 0.148 | [4] 0.108
active: [1] -0.151

CC[C@H](/C=C/[C@@H](C)[C@H]1CC[C@H]2[C@@H]3CCC4=CC(=O)CC[C@]4(C)[C@H]3CC[C@]12C)C(C)C
inactive: [5] 0.0678 | [6] 0.0569 | [7] 0.0668 | [8] -0.0817

COC(=O)[C@H]1[C@H]2C[C@H]3c4[nH]c5cc(OC)ccc5c4CCN3C[C@H]2C[C@@H](OC(=O)c2cc(OC)c(OC)c(OC)c2)[C@@H]1OC
inactive: [5] 0.121 | [6] 0.17 | [7] 0.195 | [8] 0.313

COc1ccc2c(c1)[C@@]1(C)CCC(=O)C[C@H]1CC2
inactive: [5] 0.0614 | [6] 0.0537 | [7] 0.105 | [8] 0.0269

Clc1ccc(C(c2ccc(Cl)cc2)n2cc[n+](CC(OCc3ccc(Cl)cc3Cl)c3ccc(Cl)cc3Cl)c2)cc1 (stereo not given)
inactive: [1] 0.138 | [2] 0.0728 | [3] 0.0573 | [4] 0.0822

NCCCCCCNS(=O)(=O)c1cccc2c(Cl)cccc12
inactive: [5] 0.066 | [6] 0.0556 | [1] 0.156 | [2] 0.0625 | [7] 0.0432 | [8] 0.0443 | [3] 0.141 | [4] 0.102

NCCCCNS(=O)(=O)c1cccc2c(Cl)cccc12
active: [1] -0.151
inactive: [2] 0.0648 | [3] 0.0418 | [4] 0.0582

COc1ccccc1N1CCN(CCCCNS(=O)(=O)c2cccc3c(N(C)C)cccc23)CC1
inactive: [1] 0.171 | [2] 0.0777 | [3] 0.0423 | [4] 0.0929

O=C(Oc1cc(O)c2c(c1)O[C@H](c1cc(O)c(OC(=O)c3cc(O)c(O)c(O)c3)c3c(O)c(=O)cc(C4Oc5cc(O)cc(O)c5C[C@H]4O)cc13)[C@H](O)C2)c1cc(O)c(O)c(O)c1 (stereo not given in full)
inactive: [5] 0.0686 | [6] 0.0559 | [7] 0.0408 | [8] 0.0509

CC12CC[C@](C)(C(=O)O)CC1C1=CC(=O)[C@@H]3C4(C)CC[C@H](OC(=O)CCC(=O)O)C(C)(C)[C@@H]4CCC3(C)[C@]1(C)CC2 (stereo not given in full)
inactive: [5] 0.0741 | [6] -0.061 | [7] 0.0857 | [8] -0.0474

CC(=O)OC1CCC2(C)C(CCC3C2CCC2(C)C3CC3OC4(CCC(C)CO4)C(C)C32)C1 (stereo not given)
inactive: [5] 0.0872 | [6] 0.0698 | [7] 0.151 | [8] 0.0624

CC(=O)OC1CCC2(C)C(CCC3C2CC(=O)C2(C)C3CC3OC4(CCC(C)CO4)C(C)C32)C1 (stereo not given)
inactive: [5] 0.0619 | [6] 0.0314 | [7] 0.0226 | [8] 0.0969

COc1ccc(/C=C/C(=O)O)cc1O
inactive: [5] 0.0659 | [6] -0.0174 | [7] 0.0725 | [8] 0.0415

CCC(=O)O[C@H]1CC[C@H]2[C@@H]3CCc4cc(O)ccc4[C@H]3CC[C@]12C
inactive: [5] 0.0933 | [6] 0.137 | [7] 0.162 | [8] 0.0928

CCCCC(=O)O[C@H]1CC[C@H]2[C@@H]3CCc4cc(O)ccc4[C@H]3CC[C@]12C
inactive: [5] 0.0993 | [6] -0.0254 | [7] 0.16 | [8] 0.0807

C[C@]12CC[C@@H]3c4ccc(O)cc4CC[C@H]3[C@@H]1CC[C@@H]2OC(=O)CCC1CCCC1
active: [5] -0.302
inactive: [6] 0.00213 | [7] 0.197 | [8] 0.299

CS(=O)(=O)Nc1ccc([N+](=O)[O-])cc1Oc1ccccc1
inactive: [5] 0.147 | [6] 0.0914 | [1] 0.0788 | [2] -0.000657 | [7] 0.123 | [8] 0.11 | [3] 0.101 | [4] 0.0459

O=[N+]([O-])c1ccc(Oc2ccc(Br)cc2)c(C(O)[P+](=O)O)c1 (stereo not given)
active: [7] -0.289 | 25 µM, library screen: screen1, EWS-FLI1 expression: high (no doxycycline) -0.404
inactive: 0.025 µM, library screen: screen1, EWS-FLI1 expression: high (no doxycycline) 0.0442 | 0.025 µM, library screen: screen1, EWS-FLI1 expression: low (doxycycline-induced shRNA knockdown) 0.0701 | [5] 0.235 | [6] 0.0171 | [8] -0.0253 | 25 µM, library screen: screen1, EWS-FLI1 expression: low (doxycycline-induced shRNA knockdown) -0.0834

O=C(NC(=S)Nc1ncc(Br)cc1Br)c1cccs1
inactive: [5] 0.112 | [6] -0.086 | [7] 0.132 | [8] 0.0575

COc1c(Cl)ccc(Cl)c1C(=O)O
inactive: [5] 0.0938 | [6] 0.128 | [7] 0.0992 | [8] 0.17
